Source: PubChem BioAssay (NCATS)
Results filed as inconclusive are left out. For part of these data: Entries with a potency or affinity are not part of this list. Activity calls are given as the source filed them. Unless noted, no rule for the calls is given here.

Tests used:
[1] = Ebola virus entry assay, green fluorescence channel
[2] = Ebola virus entry assay, blue channel fluorescence
[3] = Ebola virus entry assay, ratio channel
[4] = Ebola virus entry assay, green channel fluorescence
[5] = Ebola virus entry assay, reporter ratio channel; Channel type: primary
[6] = Ebola virus entry assay, blue channel (ratio component)
[7] = qHTS assay for measurement of the activity of small molecule inhibitors on Zika virus induced Caspase-3 activity in human iPSC derived neural progenitor cells (hNPCs) (AID 1224857; active = well fitted curve in the direction sought with a large enough effect; an effect the other way counts as inactive or inconclusive; also: % of control where 0% means no effect; nearly all actives have a fitted effect of over 65% in size); conditions: hNPCs ZIKV-induced caspase-3/7, Caspase-Glo luminescence, 6 h; series mostly up to 45.7 µM
Procedure, shortened: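 Human iPSC-derived neural progenitor cells pretreated 1 hr with compounds, then infected with Zika virus (2 FFU/cell) for 6 hours at 37 C. Caspase-3/7 measured by Caspase-Glo luminescence; % inhibition calculated from induction scaled to uninfected (0%) and infected (100%) wells.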

[8] = qHTS assay for measurement of the activity of small molecule inhibitors on Zika virus induced Caspase-3 activity in human astrocytoma cells (AID 1224859; active = well fitted curve in the direction sought with a large enough effect; an effect the other way counts as inactive or inconclusive;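 also: plate controls were ZIKV-infected untreated cells for no effect and uninfected cells for full effect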); conditions: SNB-19 ZIKV-induced caspase-3/7, luminescence, 6 h; series mostly up to 45.7 µM
Procedure, shortened: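 SNB-19 astrocytoma cells, 250/well, pretreated 1 h with compounds, then Zika virus at 2 FFU/cell for 6 h at 37 C; Caspase-Glo 3/7 luminescence after 30 min; percent inhibition normalised to uninfected and infected controls.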

[9] = qHTS assay to identify small molecule inhibitors of chordoma cells - UCH-1 (AID 1259355; active = well fitted curve in the direction sought with a large enough effect; an effect the other way counts as inactive or inconclusive; also: % is scaled to controls: 0 for no effect and ±100 for the full control effect; nearly all actives have a fitted effect of over 55% in size); conditions: UCH-1 chordoma viability, CellTiter-Glo, 48 h, combination; series mostly up to 46.1 µM
Procedure, shortened: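 Seed 800 cells per well; incubate overnight at 37 C, 5% CO2. Add test compounds (15 concentrations), then the auranofin–topoisomerase-agent combination. Incubate 48hr, add CellTiter-Glo, wait 30min, read luminescence.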

[10] = qHTS assay to identify small molecule inhibitors of chordoma cells - UCH-2 (AID 1259356; active = well fitted curve in the direction sought with a large enough effect; an effect the other way counts as inactive or inconclusive; also: % is scaled to controls: 0 for no effect and ±100 for the full control effect); conditions: UCH-2 chordoma viability, CellTiter-Glo ATP luminescence, 48 h; series mostly up to 46.1 µM
For efficacy in this document: 0% is about no effect.

O=C(CCl)c1ccc(Cl)cc1Cl
inactive: efficacy [1] -14.1% | outcome [2] | outcome [3] | outcome [4] | outcome [5] | outcome [6] | Potency [7] | outcome [8]

C1CCN2C[C@@H]3C[C@@H](CN4CCCC[C@@H]34)[C@H]2C1
inactive: efficacy [1] 13.4% | outcome [2] | outcome [3] | outcome [4] | outcome [5] | outcome [6]

CCCS(=O)c1ccc2nc(NC(=O)OC)[nH]c2c1 (centres undefined)
inactive: efficacy [1] 23.9% | outcome [2] | outcome [3] | outcome [4] | outcome [5] | outcome [6]

CCOC(=O)NNc1nncc2ccccc12
inactive: efficacy [1] -15.2% | outcome [2] | outcome [3] | outcome [4] | outcome [5] | outcome [6]

O=C(CCNNC(=O)c1ccncc1)NCc1ccccc1
inactive: efficacy [1] -17% | outcome [2] | outcome [3] | outcome [4] | outcome [5] | outcome [6]

CNC(C)Cc1ccc2c(c1)OCO2 (centres undefined)
inactive: efficacy [1] -15.1% | outcome [2] | outcome [3] | outcome [4] | outcome [5] | outcome [6] | Potency [7] | outcome [8]

CC(=O)OC/C=C(C)/C=C/C=C(C)/C=C/C1=C(C)CCCC1(C)C
inactive: efficacy [1] -18.2% | outcome [2] | outcome [3] | outcome [4] | outcome [5] | outcome [6]

OC[C@H]1O[C@@H](n2cnc3c(=S)nc[nH]c32)[C@H](O)[C@@H]1O
inactive: efficacy [1] 23.6% | outcome [2] | outcome [3] | outcome [4] | outcome [5] | outcome [6]

CCCCN(CCCC)C(C(N)=O)c1ccc(OC)cc1 (centres undefined)
inactive: efficacy [1] 14.3% | outcome [2] | outcome [3] | outcome [4] | outcome [5] | outcome [6]

CN1C(=O)CC(c2ccccc2)C1=O (centres undefined)
inactive: efficacy [1] 12.2% | outcome [2] | outcome [3] | outcome [4] | outcome [5] | outcome [6]

CC(=O)OCC(=O)[C@@]1(O)CCC2C3CCC4=CC(=O)CC[C@]4(C)C3[C@@H](O)C[C@@]21C (some centres undefined)
inactive: efficacy [1] -12.5% | outcome [2] | outcome [3] | outcome [4] | outcome [5] | outcome [6]

Cc1ccc(Nc2c(F)cccc2Cl)c(CC(=O)O)c1
inactive: efficacy [1] -7.19% | outcome [2] | outcome [3] | outcome [4] | outcome [5] | outcome [6]

CC(C(=O)O)c1ccc(CC2CCCC2=O)cc1 (centres undefined)
inactive: efficacy [1] 31.1% | outcome [2] | outcome [3] | outcome [4] | outcome [5] | outcome [6]

O=C(O)Cc1ccccc1
inactive: efficacy [1] -19.3% | outcome [2] | outcome [3] | outcome [4] | outcome [5] | outcome [6] | Potency [7] | outcome [8]

CC(CC(C(N)=O)(c1ccccc1)c1ccccc1)N(C)C (centres undefined)
inactive: efficacy [1] 13% | outcome [2] | outcome [3] | outcome [4] | outcome [5] | outcome [6] | Potency [7] | outcome [8]

ClCc1cccc(Cl)c1
inactive: efficacy [1] -21.7% | outcome [2] | outcome [3] | outcome [4] | outcome [5] | outcome [6] | Potency [7] | outcome [8]

CC(Cc1ccc2c(c1)OCO2)NO (centres undefined)
inactive: efficacy [1] -23.6% | outcome [2] | outcome [3] | outcome [4] | outcome [5] | outcome [6] | Potency [7] | outcome [8]

C[C@]12C=CC(=O)C=C1CC[C@@H]1[C@@H]2CC[C@@]2(C)[C@H]1CC[C@]2(C)O
inactive: efficacy [1] -14% | outcome [2] | outcome [3] | outcome [4] | outcome [5] | outcome [6] | Potency [7] | outcome [8] | Potency [9] | Potency [10]

CCN(Cc1ccc(Cl)nc1)/C(=C/[N+](=O)[O-])NC
inactive: efficacy [1] -11.7% | outcome [2] | outcome [3] | outcome [4] | outcome [5] | outcome [6] | Potency [7] | outcome [8] | Potency [9] | Potency [10]

COP(=O)(OC)OC=C(Cl)Cl
inactive: efficacy [1] 29.4% | outcome [2] | outcome [3] | outcome [4] | outcome [5] | outcome [6] | Potency [7] | outcome [8] | Potency [9] | Potency [10]

C1CN2CCC1CC2
inactive: efficacy [1] -16% | outcome [2] | outcome [3] | outcome [4] | outcome [5] | outcome [6] | Potency [7] | outcome [8]

Nc1ccc(N)cc1
inactive: efficacy [1] 15.4% | outcome [2] | outcome [3] | outcome [4] | outcome [5] | outcome [6] | Potency [7] | outcome [8] | Potency [9] | Potency [10]

CCOC(=O)NC(C)(C)Cc1ccc(Cl)cc1
inactive: efficacy [1] -26.2% | outcome [2] | outcome [3] | outcome [4] | outcome [5] | outcome [6] | Potency [7] | outcome [8]

O=c1[nH]c2cc(Cl)ccc2n1C1CCNCC1
inactive: efficacy [1] 11.1% | outcome [2] | outcome [3] | outcome [4] | outcome [5] | outcome [6] | Potency [7] | outcome [8]

OC(O)C(Cl)(Cl)Cl
inactive: efficacy [1] 18.1% | outcome [2] | outcome [3] | outcome [4] | outcome [5] | outcome [6] | Potency [7] | outcome [8] | Potency [10]

N#Cc1nn(-c2c(Cl)cc(C(F)(F)F)cc2Cl)c(N)c1S(=O)C(F)(F)F (centres undefined)
inactive: efficacy [1] 9.5% | outcome [2] | outcome [3] | outcome [4] | outcome [5] | outcome [6] | Potency [7] | outcome [8] | Potency [9] | Potency [10]

NCc1cccnc1
inactive: efficacy [1] -20.3% | outcome [2] | outcome [3] | outcome [4] | outcome [5] | outcome [6] | Potency [7] | outcome [8] | Potency [9] | Potency [10]

O=C(CCCCl)c1ccc(F)cc1
inactive: efficacy [1] 36.2% | outcome [2] | outcome [3] | outcome [4] | outcome [5] | outcome [6] | Potency [7] | outcome [8]

C[C@]12CC[C@H](O)CC1=CC[C@@H]1[C@@H]2CC[C@]2(C)C(=O)CC[C@@H]12
inactive: efficacy [1] 42.1% | outcome [2] | outcome [3] | outcome [4] | outcome [5] | outcome [6] | Potency [7] | outcome [8] | Potency [10]

COc1ccc(CN2CCNCC2)c(OC)c1OC
inactive: efficacy [1] 47.4% | outcome [2] | outcome [3] | outcome [4] | outcome [5] | outcome [6] | Potency [7] | outcome [8] | Potency [9] | Potency [10]
